Rows were chosen to be rich in hits. Some 12% of all compounds tested hit in one or more screens of this group.
BAZ2B inh – qHTS Assay for Inhibitors of BAZ2B | Potency, µM (titrated, usually from 114 µM), hits mostly inhibitors | AID 504333, 2011 | Bromodomain adjacent to zinc finger domain protein 2B (Homo sapiens), Q9UIF8 | 360,000 compounds, 4.4% hits | AlphaScreen BAZ2B-H3K14Ac peptide displacement; note: nearly all actives have a fitted effect of over 60% in size
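Protein-peptide AlphaScreen: BAZ2B 50 nM, b-H3K14Ac 50 nM, 1x PBS pH 7.4 + 0.01% Tween-20. Preincubation 30 min RT; cpd 30 min RT (top 110 uM); beads 20 min RT, light-protected.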
PLK1 PBD block – qHTS for Inhibitors of PLK1-PDB (polo-like kinase 1 - polo-box domain): Primary Screen; Serine/threonine-protein kinase PLK1 (Homo sapiens), P53350; Plk1 PBD binding of FITC phosphopeptide, fluorescence polarization; Potency, µM, usual class: inhibitors; 360,000 compounds, 2.8% hits; note: series mostly up to about 57 µM; nearly all actives have a fitted effect of over 65% in size
Sfp PPTase inh – qHTS Assay for Inhibitors of Bacillus subtilis Sfp phosphopantetheinyl transferase (PPTase). Potency, µM, most hits filed as inhibitors. Biochemical Sfp PPTase activity, qHTS. AID 1490, 2009. 310,000 compounds, 3.5% hits. 4'-phosphopantetheinyl transferase ffp (Bacillus subtilis), Q9F4F7;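 note: the enzyme is Sfp with the accession as filed and its product quenches rhodamine fluorescence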
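With Hepes-Na pH 7.6 buffer containing 10 mM MgCl2, Sfp (15 nM) modified BHQ-2-YbbR (12.5 uM) using rhodamine-CoA (5 uM). Two reads 30 minutes apart at 525/598 nm yielded each well's rate.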
JMJD2A Tudor inh – qHTS Assay for Inhibitors of JMJD2A-Tudor Domain | 390,000 compounds, 4.4% hits | AID 504339, 2011 | Potency, µM (top dose mostly 114 µM), hits mostly inhibitors | Lysine-specific demethylase 4A (Homo sapiens), O75164 | AlphaScreen JMJD2A-Tudor / H3K4me3 peptide binding; note: nearly all actives have a fitted effect of over 50% in size
HP1b chromo inh – HTS for Inhibitors of HP1-beta Chromodomain Interactions with Methylated Histone Tails. Potency, µM (doses to about 114 µM), most hits filed as inhibitors. Chromobox protein homolog 1 (Homo sapiens), P83916. AlphaScreen HP1-beta / biotin-H3K9me3 peptide binding. 390,000 compounds, 0.56% hits; note: nearly all actives have a fitted effect of over 70% in size
Target sequence (P83916 whole entry, looked up): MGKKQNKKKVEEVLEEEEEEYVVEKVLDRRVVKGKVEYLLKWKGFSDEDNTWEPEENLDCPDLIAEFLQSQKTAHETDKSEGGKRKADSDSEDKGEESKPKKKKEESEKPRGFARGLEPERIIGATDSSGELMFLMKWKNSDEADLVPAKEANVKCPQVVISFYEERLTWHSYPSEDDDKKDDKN
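AlphaScreen: HP1-beta (50 nM) preformed 30 min with biotin-H3(1-18)K9me3 peptide (50 nM) in PBS pH 7.4, 0.01% Tween-20. Compound added for 30 min at RT, then streptavidin donor/nickel chelate acceptor beads (10 ug/mL) for 30 min.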
G9a inh – qHTS Assay for Inhibitors of Histone Lysine Methyltransferase G9a; G9a H3K9 monomethylation, AlphaScreen, 2 h; AID 504332, 2011; Potency, µM (titrated, usually from 102 µM), hits mostly inhibitors; Histone-lysine N-methyltransferase EHMT2 (Homo sapiens), Q96KQ7; 350,000 compounds, 8.8% hits; note: nearly all actives have a fitted effect of over 75% in size
Target sequence (Q96KQ7 913-1193 limits assumed): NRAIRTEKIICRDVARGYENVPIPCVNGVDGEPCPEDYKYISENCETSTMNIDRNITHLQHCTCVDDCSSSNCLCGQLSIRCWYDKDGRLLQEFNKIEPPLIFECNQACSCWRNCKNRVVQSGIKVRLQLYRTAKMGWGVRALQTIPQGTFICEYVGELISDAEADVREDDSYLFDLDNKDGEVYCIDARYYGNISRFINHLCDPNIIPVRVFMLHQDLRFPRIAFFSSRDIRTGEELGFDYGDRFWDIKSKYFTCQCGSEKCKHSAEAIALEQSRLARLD
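AlphaScreen detection with an anti-monomethyl H3K9 antibody quantified product after a 2 h room-temperature reaction containing 500 nM biotinylated H3K9 peptide, 20 µM SAM and 20 nM enzyme, which had been preincubated 15 min with compound.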
Hits are given with their value; – = inactive; ? = inconclusive; · = not tested or not shown; [ ] = remark or other dose. Calls come from the whole dose curve; as a rule, active = well fitted curve in the direction sought with a large enough effect; inconclusive = small, poorly fitted or top-dose-only effect, or another doubt; inactive = no such curve, though single readings can be large; an effect the other way counts as inactive or inconclusive.

SMILES	BAZ2B inh	PLK1 PBD block	Sfp PPTase inh	JMJD2A Tudor inh	HP1b chromo inh	G9a inh
O=C(Cn1c(=O)nc(-c2ccccc2)c2cc(Cl)ccc21)NCCCc1ccccc1	–	·	·	–	–	–
COc1ccc(OC)c(NC(=O)Cn2cnc3onc(-c4ccc(Cl)cc4)c3c2=O)c1	–	·	·	–	–	–
COc1ccccc1NC(=O)c1ccc(N)cc1	–	–	–	–	–	?
O=C(CCN1C(=O)/C(=C/c2ccccc2F)SC1=S)NCCCn1ccnc1	40µM	–	–	?	–	·
COc1ccc2nc(N3CCCC3)[nH]c2c1	–	–	–	–	–	5.62µM
COc1cc(/C=N/n2c(-c3cc(C)[nH]n3)n[nH]c2=S)ccc1O	–	–	50.1µM	?	–	3.98µM
CN1C(=O)C2(c3ccccc31)N(C)CC(c1ccccc1)C21SC(=S)N(Cc2ccco2)C1=O (stereo not given)	–	–	–	?	–	·
O=C1CCCc2c1cc(C(=O)NC1CCSC1=O)c(=O)n2-c1ccccc1 (stereo not given)	–	–	50.1µM	–	–	?
COC(=O)Cn1c2[n+](c3ccccc31)CC(O)CS2 (stereo not given)	–	–	–	–	–	–
Cn1c(=O)oc2cc(S(=O)(=O)N3CCC(C(=O)N4CCN(c5ccc(Cl)cc5)CC4)CC3)ccc21	–	·	·	–	–	–
CCN(CC)S(=O)(=O)c1ccc(N2CCCCC2)c(NC(=O)/C(C#N)=C/c2ccc(OC)cc2)c1	–	–	–	–	–	–
COc1ccc(Cn2c(CCC(=O)Nc3cccc(OC)c3)nc3cccnc32)cc1	–	·	·	–	–	–
O=C(O)c1cnn(-c2nc(-c3cccc(F)c3)cs2)c1C(F)(F)F	–	–	–	–[11.4 µM]	–	50µM
O=C(Cn1cc(S(=O)(=O)Cc2cccc([N+](=O)[O-])c2)c2ccccc21)N1CCOCC1	–	–	–	–	–	?
O=C(O)CC(C(=O)O)c1ccc(OCCCCOc2ccc(C(CC(=O)O)C(=O)O)cc2)cc1 (stereo not given)	–	–	–	?	–	79.4µM
COc1ccccc1NC(=O)CSc1nc(-c2ccc(C(C)(C)C)cc2)c(C#N)c(=O)[nH]1	79µM	·	·	–	–	–
COC(=O)c1cccc(NC(=O)/C(=C\c2ccco2)NC(=O)c2ccco2)c1	·	–	·	·	·	·
CCN(C(=O)COC(=O)C1COc2ccccc2O1)c1c(N)n(Cc2ccccc2)c(=O)[nH]c1=O (stereo not given)	·	–	·	–	–	·
COc1ccc(OC)c(N2Cc3cc(C)c(C)cc3C2)c1	?	–	–	?	–	13µM
Cc1ccc(NC(=S)Nc2cccc3cnccc23)c(C)c1	–	?	50µM	–	–	50µM
CC(=O)Nc1ccc(SCCN2CCN(CC(C)C)CCC2=O)cc1	·	·	45µM	–	–	·
CCOc1ccccc1CN1CCN(Cc2c[nH]c3ccccc23)CC1CCO (stereo not given)	–	–	–	–	–	–
Cc1ccc2nc(NC(=O)CSc3[nH]c(=O)ncc3C)sc2c1	–	·	·	–	–	–
CCCCC[C@H]1CN(CCc2ccccc2)C(=O)[C@@H]1CC(=O)NCc1ccc(OC)cc1	–	–	–	–	–	45µM
COc1ccc(C2(C(=O)c3ccccc3)C(=O)c3ccccc3C2=O)cc1	22.4µM	11.9µM	44.7µM	35.5µM	?	·
SMILES	BAZ2B inh	PLK1 PBD block	Sfp PPTase inh	JMJD2A Tudor inh	HP1b chromo inh	G9a inh
COc1ccc(CCC(=O)NCC2CCCCC2)cc1OC	–	–	–	–	–	–
NC(=O)Nc1ccc(Nc2ccccc2)cc1	?	–	–	–	–	56.2µM
O=C(O)CC1=C(O)C(=O)N(c2ccccc2)C1c1ccccc1 (stereo not given)	–	–	–	–	–	13µM
Cc1sc2nc(CSC(C)C(=O)N3CCOCC3)[nH]c(=O)c2c1C (stereo not given)	–	–	–	–	–	·
NC1=NC2(CCCC2)N=C(Nc2ccccc2)N1	–	–	–	35.5µM	–	–
O=[N+]([O-])c1cccc(CNc2ccc3c(c2)CCC3)c1	20µM	–	?	1.4µM	40µM	13µM
Cc1ccc(-c2nc3ccccn3c2Nc2ccc3c(c2)OCO3)cc1	18µM	·	·	25µM	?	10µM
CSc1nc(O)c(C(c2ccc(OC(C)C)cc2)c2c(O)nc(SC)[nH]c2=O)c(=O)[nH]1	·	10.6µM	·	?	–	·
CC1CC(C)CN(C(=O)CCCn2c(=S)[nH]c3ccccc3c2=O)C1 (stereo not given)	–	–	–	–	–	–
S=C(Nc1cccc(Cl)c1)NC1CCCCC1	–	–	–	–	–	–
COc1ccc(-c2cc3nc(C)c(CCC(=O)N4CCN(c5cc(C)ccc5C)CC4)c(C)n3n2)c(OC)c1	–	·	·	–	–	–
